Results from PubChem BioAssay AID1159580 (chemical genetic matrix, 2015).
Hit rate of the full screen: of about 5,500 compounds, about 2,000 (36%) were called active. Another 18% or so got no clear call; they are omitted. No stated cut-off is given here; in the data, active means normalized growth mostly below about 0.91 (no sharp cut-off); inconclusive means no clear call, values can overlap the other calls; inactive means mostly above about 0.92. This is one part of the list.

Assay: chemical genetic growth profiling, strain panel (AID 1159580);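 further: tested at 20 µM; growth read once vehicle control cultures reached saturation at 30 °C; 1 = growth at the plate median or of vehicle wells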
Conditions: growth OD

Measured: normalized growth

OCCN1C[C@@H](O)[C@@H](O)C(O)C1CO (stereo partly specified)
inactive: S. cerevisiae deletion strains, locus YKL009W, strain mrt4, stronger effect = lower value 1.01 | S. cerevisiae deletion strains, locus YKL068W, stronger effect = lower value 1.01 | S. cerevisiae deletion strains, locus YKL085W, strain MDH1 (second series), stronger effect = lower value 1 | S. cerevisiae deletion strains, locus YKL085W, strain MDH1, stronger effect = lower value 1 | S. cerevisiae deletion strains, locus YKL160W, strain elf1, stronger effect = lower value 1.01 | S. cerevisiae deletion strains, locus YKL190W, strain CNB1, stronger effect = lower value 1.02 | S. cerevisiae deletion strains, locus YKR001C, strain vps1, stronger effect = lower value 0.999 | S. cerevisiae deletion strains, locus YKR026C, strain gcn3, stronger effect = lower value 1.02 | S. cerevisiae deletion strains, locus YKR091W, strain srl3, stronger effect = lower value 1 | S. cerevisiae deletion strains, locus YLL001W, strain dnm1, stronger effect = lower value 1.02 | S. cerevisiae deletion strains, locus YLL026W, stronger effect = lower value 1.01 | S. cerevisiae deletion strains, locus YLL041C, strain sdh2, stronger effect = lower value 1 | S. cerevisiae deletion strains, locus YLR027C, strain aat2, stronger effect = lower value 0.992 | S. cerevisiae deletion strains, locus YLR039C, strain RIC1, stronger effect = lower value 0.958 | S. cerevisiae deletion strains, locus YLR058C, strain SHM2, stronger effect = lower value 1.02 | S. cerevisiae deletion strains, locus YLR102C, strain apc9, stronger effect = lower value 0.997 | S. cerevisiae deletion strains, locus YLR113W, strain HOG1, stronger effect = lower value 1.04 | S. cerevisiae deletion strains, locus YLR221C, strain rsa3, stronger effect = lower value 1.01 | S. cerevisiae deletion strains, locus YLR258W, strain gsy2, stronger effect = lower value 1 | S. cerevisiae deletion strains, locus YLR262C, strain YPT6 (second series), stronger effect = lower value 0.994 | S. cerevisiae deletion strains, locus YLR262C, strain YPT6, stronger effect = lower value 1 | S. cerevisiae deletion strains, locus YLR268W, strain sec22, stronger effect = lower value 1 | S. cerevisiae deletion strains, locus YLR320W, strain mms22, stronger effect = lower value 1.01 | S. cerevisiae deletion strains, locus YLR330W, strain CHS5, stronger effect = lower value 1.01 | S. cerevisiae deletion strains, locus YLR342W, strain FKS1 (second series), stronger effect = lower value 1.01 | S. cerevisiae deletion strains, locus YLR342W, strain FKS1, stronger effect = lower value 0.99 | S. cerevisiae deletion strains, locus YLR357W, strain rsc2, stronger effect = lower value 1 | S. cerevisiae deletion strains, locus YLR370C, strain arc18, stronger effect = lower value 1 | S. cerevisiae deletion strains, locus YLR371W, strain rom2, stronger effect = lower value 0.995 | S. cerevisiae deletion strains, locus YLR384C, strain iki3, stronger effect = lower value 1 | S. cerevisiae deletion strains, locus YLR418C, strain cdc73, stronger effect = lower value 0.977 | S. cerevisiae deletion strains, locus YML016C, strain PPZ1, stronger effect = lower value 1.01 | S. cerevisiae deletion strains, locus YML032C, strain rad52, stronger effect = lower value 1.01 | S. cerevisiae deletion strains, locus YML120C, strain ndi1, stronger effect = lower value 1.02 | S. cerevisiae deletion strains, locus YML124C, strain tub3, stronger effect = lower value 1.01 | S. cerevisiae deletion strains, locus YMR058W, strain fet3, stronger effect = lower value 1 | S. cerevisiae deletion strains, locus YMR078C, strain ctf18, stronger effect = lower value 1 | S. cerevisiae deletion strains, locus YMR125W, strain sto1, stronger effect = lower value 0.997 | S. cerevisiae deletion strains, locus YMR129W, stronger effect = lower value 0.997 | S. cerevisiae deletion strains, locus YMR205C, strain PFK2, stronger effect = lower value 1 | S. cerevisiae deletion strains, locus YMR223W, strain ubp8, stronger effect = lower value 1 | S. cerevisiae deletion strains, locus YMR231W, strain pep5, stronger effect = lower value 1 | S. cerevisiae deletion strains, locus YMR263W, strain SAP30, stronger effect = lower value 1.02 | S. cerevisiae deletion strains, locus YMR307W, strain GAS1, stronger effect = lower value 1.01 | S. cerevisiae deletion strains, locus YNL067W, strain RPL9B, stronger effect = lower value 1.02 | S. cerevisiae deletion strains, locus YNL071W, strain lat1, stronger effect = lower value 0.993 | S. cerevisiae deletion strains, locus YNL128W, strain TEP1, stronger effect = lower value 1.02 | S. cerevisiae deletion strains, locus YNL153C, strain GIM3, stronger effect = lower value 1.01 | S. cerevisiae deletion strains, locus YNL183C, strain NPR1, stronger effect = lower value 0.97 | S. cerevisiae deletion strains, locus YNL209W, strain ssb2, stronger effect = lower value 1 | S. cerevisiae deletion strains, locus YNL233W, strain BNI4, stronger effect = lower value 1.02 | S. cerevisiae deletion strains, locus YNL248C, strain rpa49, stronger effect = lower value 1.02 | S. cerevisiae deletion strains, locus YNL250W, strain rad50, stronger effect = lower value 1 | S. cerevisiae deletion strains, locus YNL271C, strain bni1, stronger effect = lower value 0.986 | S. cerevisiae deletion strains, locus YNL298W, strain CLA4, stronger effect = lower value 0.994 | S. cerevisiae deletion strains, locus YNL307C, strain MCK1, stronger effect = lower value 1.01 | S. cerevisiae deletion strains, locus YNL322C, strain KRE1 (second series), stronger effect = lower value 1.02 | S. cerevisiae deletion strains, locus YNL322C, strain KRE1, stronger effect = lower value 1.01 | S. cerevisiae deletion strains, locus YNR049C, strain mso1, stronger effect = lower value 1 | S. cerevisiae deletion strains, locus YNR052C, strain pop2, stronger effect = lower value 0.999 | S. cerevisiae deletion strains, locus YOL006C, strain TOP1, stronger effect = lower value 1.04 | S. cerevisiae deletion strains, locus YOL012C, strain htz1 1.11 | S. cerevisiae deletion strains, locus YOL147C, strain pex11, stronger effect = lower value 1 | S. cerevisiae deletion strains, locus YOR001W, strain rrp6, stronger effect = lower value 1 | S. cerevisiae deletion strains, locus YOR061W, strain CKA2, stronger effect = lower value 1.01 | S. cerevisiae deletion strains, locus YOR069W, strain VPS5, stronger effect = lower value 1.01 | S. cerevisiae deletion strains, locus YOR070C, strain gyp1, stronger effect = lower value 0.997 | S. cerevisiae deletion strains, locus YOR080W, strain dia2, stronger effect = lower value 1.01 | S. cerevisiae deletion strains, locus YOR083W, strain WHI5, stronger effect = lower value 1 | S. cerevisiae deletion strains, locus YOR106W, strain vam3, stronger effect = lower value 1.03 | S. cerevisiae deletion strains, locus YOR136W, strain idh2, stronger effect = lower value 0.998 | S. cerevisiae deletion strains, locus YOR144C, strain elg1, stronger effect = lower value 1 | S. cerevisiae deletion strains, locus YOR184W, strain ser1, stronger effect = lower value 1 | S. cerevisiae deletion strains, locus YOR231W, strain MKK1, stronger effect = lower value 1.01 | S. cerevisiae deletion strains, locus YOR265W, strain rbl2, stronger effect = lower value 0.988 | S. cerevisiae deletion strains, locus YOR270C, strain vph1, stronger effect = lower value 1.05 | S. cerevisiae deletion strains, locus YOR290C, strain snf2, stronger effect = lower value 1.01 | S. cerevisiae deletion strains, locus YOR316C, strain cot1, stronger effect = lower value 0.997 | S. cerevisiae deletion strains, locus YPL051W, strain arl3, stronger effect = lower value 1 | S. cerevisiae deletion strains, locus YPL055C, strain LGE1, stronger effect = lower value 1.05 | S. cerevisiae deletion strains, locus YPL078C, strain atp4, stronger effect = lower value 1.01 | S. cerevisiae deletion strains, locus YPL106C, strain sse1, stronger effect = lower value 1.03 | S. cerevisiae deletion strains, locus YPL240C, strain hsp82, stronger effect = lower value 1 | S. cerevisiae deletion strains, locus YPL241C, strain CIN2, stronger effect = lower value 1.01 | S. cerevisiae deletion strains, locus YPL256C, strain CLN2, stronger effect = lower value 1.02 | S. cerevisiae deletion strains, locus YPR119W, strain clb2, stronger effect = lower value 0.996 | S. cerevisiae deletion strains, locus YPR141C, strain kar3, stronger effect = lower value 1 | S. cerevisiae deletion strains, locus YPR163C, strain tif3, stronger effect = lower value 1 | S. cerevisiae deletion strains, locus YPR167C, strain met16, stronger effect = lower value 0.997 | S. cerevisiae deletion strains, strain wtn01, stronger effect = lower value 1 | S. cerevisiae strains, strain wild type, stronger effect = lower value 1.01
